Bioassay records from PubChem BioAssay.
Sampled rows, rich in hits. Any-hit rate of the full collection: about 3.3%.
Vaccinia Venus: vaccinia inhibition (Venus reporter); Vaccinia virus Venus reporter expression, fluorescence; Potency, µM (top dose mostly 36.5 µM), for inactives: at the top dose activity change, negative = inhibition, most hits filed as inhibitors; 330,000 tested, 0.46% active; AID 720580; calls by dose curve; tested in A549 cells; also: nearly all actives have a fitted effect of over 30% in size
HCV inhibitor: HCV inhibition. 340,000 tested, 3.4% active. AID 651820. Huh7.5.1 HCVcc-Cre infection, luciferase reporter, 44 h. Potency, µM (series often up to 41.8 µM), for inactives: at the top dose activity change, negative = inhibition, most hits filed as inhibitors; active = well fitted inhibition curve with a large enough effect; inconclusive = small, poorly fitted or top-dose-only effect, or another doubt; inactive = no such curve, though single readings can be large or run the other way
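HCVcc-Cre virus at an moi near 0.5 was added right after compound to cells cultured 4 h from seeding (1,000 cells/well). Luciferase activity was determined 44 h later, 15 min after substrate addition at RT.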
VACV mCherry inh: vaccinia inhibition (mCherry reporter) | Vaccinia virus mCherry reporter infection, fluorescence | Potency, µM (titrated, usually from 36.5 µM), for inactives: at the highest dose activity change, negative = inhibition, most hits filed as inhibitors | 310,000 tested, 0.63% active | AID 720579; calls by dose curve; tested in A549 cells; also: nearly all actives have a fitted effect of over 35% in size
* marks the source's active call; other numbers are inactive results; i = inactive; ? = inconclusive; nt = not tested or not shown; [ ] = remark or other dose. % is scaled to controls: 0 for no effect and ±100 for the full control effect; potency is read from the fitted curve at half-maximal effect.

SMILES	Vaccinia Venus	HCV inhibitor	VACV mCherry inh
COc1ccc(Cn2c(NCC(C)C)nc3c2c(=O)n(C)c(=O)n3C)cc1	18%	nt	13%
O=C(Nc1ccc(Cl)cn1)C1CCN(S(=O)(=O)c2cccs2)CC1	nt	11µM*	nt
CCCCCCCCNc1ncnc2ccccc12	?	0.79µM*	?
Cc1ccc(C(C)C)c(OCC(=O)N2CCN(c3ncccn3)CC2)c1	-13%	22%	-7%
Cc1cc2c(C(C)C)c(O)c(O)c(C=O)c2c(O)c1-c1c(C)cc2c(C(C)C)c(O)c(O)c(C=O)c2c1O	4µM*	?	4.5µM*
COCCn1ccc2c(OCC(=O)Nc3cc(OC)ccc3OC)cccc2c1=O	-28%	?	-19%
COc1cc(-c2nnc(NC(=O)CS(=O)(=O)c3ccc(F)cc3)o2)cc(OC)c1OC	2%	-10%	-5%
Cc1ccccc1C1(CC(=O)N2CCC[C@H]2C(N)=O)CC(=O)N(C2CCCC2)C1=O (stereo partly drawn)	-3%	nt	-8%
CC(=O)c1cccc(NC(=O)C2CCCN2S(=O)(=O)c2cccs2)c1 (stereo not drawn)	-13%	nt	i
Cc1cccc(OCC(=O)Nc2cc(S(=O)(=O)N3CCOCC3)ccc2N2CCCC2)c1C	-20%	?	-24%
CCOC(=O)CN1C(=O)CC(C[C@@H](O)C2C[C@@H](C)C[C@H](C)C2=O)CC1=O (stereo partly drawn)	-8%[60.7 µM]	nt	i
CCOC(=O)c1cc(-c2ccc(Cl)cc2)nc2c1c(C)nn2CCC#N	-11%	?	i
Cc1cccc(N2CCN(C(=O)C3CCN(C(=O)c4cc5sccc5n4C)CC3)CC2C)c1 (stereo not drawn)	-4%[7.34 µM]	nt	-2%[7.34 µM]
COc1ccc(OC)c(NC(=O)CSc2nc(C)cs2)c1	-10%	25µM*	0%
COc1ccc(CCN2C(=O)c3[nH]nc(-c4ccccc4O)c3C2c2ccccc2)cc1 (stereo not drawn)	-28%	nt	-29%
Cc1ccc(NC(=O)Cc2ccc(-c3ccccc3)cc2)nc1	-4%	?	-13%
COc1ccccc1NS(=O)(=O)c1cc(NC(=O)C(C)(C)C)ccc1N1CCOCC1	-10%	?	-3%
COc1ccc(N2CCN(C(=O)C(CC(C)C)NS(=O)(=O)c3ccc4nc(C)sc4c3)CC2)cc1 (stereo not drawn)	-22%	nt	-3%
Cc1occc1C(=O)Nc1cccc(-c2nc(CNC(=O)c3ccc(N4CCCCC4)cc3)c(C)o2)c1	-3%	nt	-10%
CCOc1ccc(S(=O)(=O)N(CC)CC)cc1NS(=O)(=O)c1ccc(F)c(F)c1F	4.5µM*	16%	4µM*
O=C(CC1C(=O)OCCN1Cc1ccccc1)Nc1cccc(Cl)c1 (stereo not drawn)	6%	nt	1%
COc1ccc(N2CCN(C(=O)CCc3cc(OC)c(OC)c(OC)c3)CC2)cc1	nt	-15%	nt
CC1C(=O)C(C)(C)C(=O)OC1c1ccccc1 (stereo not drawn)	nt	7%	nt
O=C(COc1ccc(S(=O)(=O)N2CCOCC2)cc1Cl)NC1CC1	-11%	14%	-14%
COc1ccc(Cl)cc1NC(=O)c1cc(C)no1	-8%	10µM*	i
SMILES	Vaccinia Venus	HCV inhibitor	VACV mCherry inh
CCN(CC)C(=O)Oc1c(Cl)cc(Cl)c2cccnc12	-26%	-7%	?
CCN(C(=O)CSc1nnc(SC)s1)c1c(N)n(Cc2ccccc2)c(=O)[nH]c1=O	nt	10%	nt
CCc1ccc(Nc2nc3ccccc3c3nnc(C)n23)cc1	-3%	nt	-10%
COc1ccc(-c2cn(-c3ccc(C)c(C)c3)c(=S)[nH]2)cc1OC	-10%	?	-2%
CCN1/C(=C/C(C)=C/c2sc3ccccc3[n+]2CC)Sc2ccccc21	i	1µM*	i
O=C(Nc1nc2ccccc2s1)c1cnccn1	-15%	-12%	-13%
CC(=O)c1sc(N/N=C\c2ccccc2O)nc1C	-26%	-23%	5µM*
CCCOc1ccccc1OCC(=O)Nc1ccc(S(=O)(=O)N2CCCC2)cc1	-1%	10µM*	-11%
Cc1ccccc1NC(=O)CCCSc1nc2ccccc2s1	-12%	-24%	-3%
COc1cc(SC)ccc1C(=O)N1CCN(Cc2ccccc2)CC1	nt	25µM*	nt
CNC(=O)c1nc(C)c(C2(C)CC(c3ccccc3)=NO2)s1 (stereo not drawn)	-11%	12%	-7%
CC(C)CCNC(=O)Cn1c(SCc2cccc(F)c2)nc2ccncc21	-17%	nt	i
Cc1cccn2c(=O)c3cc(C(=O)NCc4ccco4)c(=N)n(C4CCCC4)c3nc12	-6%	6.3µM*	i
O=C(N/N=C(\Cc1ncc[nH]1)c1ccccc1)c1ccncc1	?	?	10µM*
O=C(Nc1cc(S(=O)(=O)N2CCOCC2)ccc1N1CCCCC1)c1cc(-c2ccccn2)nc2ccccc12	-3%	-2%	3%
Cc1cc(C)c(S(=O)(=O)N2CCN(C(=O)C3COc4ccccc4O3)CC2)c(C)c1 (stereo not drawn)	nt	11µM*	nt
C[C@H]1C=CC(=O)O[C@H]1c1ccccc1	3.2µM*	15%	?
Cc1ccc(C(=O)Nc2ccc(Cl)c(-c3nc4ncccc4o3)c2)c(C)c1	-8%	nt	-8%
CC(C)NC(=O)C1CCN(c2nc3ccccc3nc2C(F)(F)F)CC1	-16%	nt	-10%
COc1ccc(C2=NN(C(=O)COC(=O)c3ccc(S(C)(=O)=O)c([N+](=O)[O-])c3)C(c3ccco3)C2)cc1 (stereo not drawn)	?	?	11µM*
O=S(=O)(Nc1ccc2c(c1)nc1n2CCN(Cc2ccccc2)C1)c1ccccc1	nt	5.6µM*	nt
COC(=O)c1cc(C(=O)c2c(C)cc3ccccn23)cc([N+](=O)[O-])c1	-21%	?	i
COc1ccc(CCSc2n[nH]c(C(C)C)n2)cc1	-15%	nt	-10%
Cc1nn(-c2ccc(C(=O)N3CCN(S(=O)(=O)c4ccccc4C(F)(F)F)CC3)cc2)c(C)c1Cl	nt	0%	nt
CCSc1nc2cc(OC)c(OC)cc2c(=O)n1CC	-23%	5µM*	?
SMILES	Vaccinia Venus	HCV inhibitor	VACV mCherry inh
COc1ccc(-c2cc(=O)c3c(O)cc(O)cc3o2)cc1	-18%	13µM*	-28%
CC(=O)C1CCC2C3CC=C4CC(SC(=N)N)CCC4(C)C3CCC12C (stereo not drawn)	16µM*	?	?
COc1cc2nc(N3CCN(C)CC3)nc(NC3CCN(C)CC3)c2cc1OC	-30%	nt	-15%
Cc1ccc(C(=O)N2C3=C(CCCC3)C(=O)NC23CCCCC3)cc1	-7%	9%	0%
CC1CCCCN1c1nc(-c2ccc(C(C)(C)C)cc2)nc2ccccc12 (stereo not drawn)	-1%	nt	-11%
COC(=O)c1ccc(NC(=O)c2cc(S(=O)(=O)N3CCc4ccccc43)cn2C)cc1	-16%	nt	0%
O=C(O)c1cnn(-c2nc(-c3cccc([N+](=O)[O-])c3)cs2)c1C(F)(F)F	nt	-3%	nt
